± gives the standard deviation of the averaged measurements.
Compound: CC(C)c1cccc(C(C)C)c1N1C(=O)c2ccc(O)cc2C1=O
Experiment: BioMAP readout fold decrease vs vehicle (vehicle/treated); higher = stronger decrease of the readout vs vehicle (values <1 mean increase)
Method: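 BioSeek BioMAP human primary cell (co-)culture systems (3C, 4H, LPS, SAg, BE3C, CASM3C, hDFCGF, KF3CT) treated with 5HPP-33 at 1.48, 4.44, 13.3 and 40 µM. Read-outs are protein levels by ELISA, proliferation and SRB total protein. Duplicate rows per assay are averaged as replicates. Tested in ToxCast Phase II for this study; exposure time not stated.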
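Note: Co-cultures of keratinocytes, bronchial epithelial and smooth muscle cells, fibroblasts, HUVECs and PBMCs under stimuli like LPS, TNF-α, IFN-γ, IL-1β, TGF-β or EGF, SRB reflecting cytotoxicity.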

Row | Target | BioMAP readout fold decrease (1.48 µM) | BioMAP readout fold decrease (4.44 µM) | BioMAP readout fold decrease (13.3 µM) | BioMAP readout fold decrease (40 µM)
1 | CASM3C_LDLR | 1.1 ± 0.017 | 1.188 ± 0.002 | 0.969 ± 0.038 | 2.21 ± 0.034
2 | SAg_Eselectin | 1.14 ± 0.027 | 1.02 ± 0.041 | 1.14 ± 0.087 | 3.92 ± 0.27
3 | BE3C_hLADR | 0.985 ± 0.037 | 1.17 ± 0.015 | 1.72 ± 0.043 | 2.97 ± 0.053
4 | BE3C_TGFb1 | 1.05 ± 0.079 | 1.09 ± 0.061 | 1.117 ± 0.0036 | 1.32 ± 0.1
5 | BE3C_uPAR | 1.02 ± 0.013 | 1.0603 ± 0.00083 | 1.1 ± 0.012 | 1.26 ± 0.022
6 | hDFCGF_SRB | 1 ± 0.034 | 0.959 ± 0.0096 | 1.19 ± 0.017 | 2.06 ± 0.21
7 | 3C_Eselectin | 1.04 ± 0.051 | 1.056 ± 0.0015 | 0.99 ± 0.023 | 1.39 ± 0.034
8 | CASM3C_MIG | 0.9799 ± 0.0029 | 0.9517 ± 0.009 | 0.96395 ± 0.0005 | 1.03 ± 0.015
9 | CASM3C_VCAM1 | 1.05 ± 0.029 | 1.0767 ± 0.00049 | 1.19 ± 0.023 | 1.55 ± 0.021
10 | 4H_Pselectin | 0.965 ± 0.074 | 1.09 ± 0.095 | 1.56 ± 0.019 | 1.75 ± 0.032
